Screen size: about 310,000 compounds; about 17,000 (5.5%) were called active. Entries that show only a call come without a potency. About 11% were inconclusive and are not listed. Calls come from the whole dose curve; as a rule, active = well fitted inhibition curve with a large enough effect; inconclusive = small, poorly fitted or top-dose-only effect, or effect the other way; inactive = no such curve, though single readings can be large or run the other way. For the sample, actives were picked, then their nearest neighbours and some compounds at random.
Each molecule was assayed against Nuclear receptor ROR-gamma (Mus musculus) (UniProt P51450) (assay: qHTS for inhibitors of ROR gamma transcriptional activity). Settings: Drosophila S2 Gal4-RORgamma UAS-luciferase reporter, 20 h; series mostly up to 53.6 µM.
Nuclear receptor ROR-gamma (Mus musculus), sequence (P51450 whole entry, looked up, the tested form may be a part): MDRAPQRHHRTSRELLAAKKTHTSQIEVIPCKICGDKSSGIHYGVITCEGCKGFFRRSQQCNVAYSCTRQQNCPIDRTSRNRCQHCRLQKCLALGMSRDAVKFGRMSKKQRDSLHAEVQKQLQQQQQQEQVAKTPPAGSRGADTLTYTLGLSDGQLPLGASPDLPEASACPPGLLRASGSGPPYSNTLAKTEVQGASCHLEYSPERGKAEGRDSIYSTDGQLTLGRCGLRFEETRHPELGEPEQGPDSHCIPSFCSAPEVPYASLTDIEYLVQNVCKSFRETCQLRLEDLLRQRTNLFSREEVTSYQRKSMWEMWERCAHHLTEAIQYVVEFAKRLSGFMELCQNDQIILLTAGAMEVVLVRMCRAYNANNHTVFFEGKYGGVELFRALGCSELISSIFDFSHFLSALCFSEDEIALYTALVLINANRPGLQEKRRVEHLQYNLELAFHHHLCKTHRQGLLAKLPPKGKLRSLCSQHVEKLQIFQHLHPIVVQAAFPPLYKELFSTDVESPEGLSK
Outline: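 A Gal4/UAS one-hybrid system in insect cells: metallothionein-promoter Gal4–ROR gamma fusion plus Photinus luciferase reporter. Copper sulfate 700 uM final, 20 hr ambient incubation, luminescent detection after 10 min with reagent.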
For `COc1ccc(CCN2C(=O)C(C)=C(C)C2=O)cc1OC`, the Potency was “inactive”.
For `Cc1ccc(Oc2ccc3c(c2)C(=O)N(c2cccc4cccnc24)C3=O)cc1`, the Potency was “inactive”.
For `NC(=O)c1cc2ccccc2o/c1=N/NC(=O)c1cccc(F)c1`, the Potency was “inactive”.
For `O=C(Nc1cccc2cccnc12)c1cccc(N2C(=O)CCC2=O)c1`, the Potency was “inactive”.
`COc1ccc(-n2cc(-c3ccccc3)c3c(=S)nc[nH]c32)cc1` was tested, and the Potency was 0.501 µM (active).
`O=C(NC(=O)c1ccccc1)Nc1ccccc1O` was tested, and the Potency was 7.08 µM (active).
In the case of `COc1ccc(N2CCN(C(=O)[C@@H](NC(=O)c3cc(OC)cc(OC)c3)C(C)C)CC2)cc1`, the Potency is reported as “inactive”.
With `O=C1CSC(=S)N1c1ccc(O)cc1` the Potency was 12.6 µM (active).
`CCn1c(SCC(=O)NC2=NCCS2)nnc1C(C)NC(=O)c1ccccc1F` (configuration not stated) was tested, and the Potency was “inactive”.
`CCOC(=O)c1c(C)nc(-c2ccccc2)nc1NC(=O)C(C)C` was tested, and the Potency was “inactive”.
`COCC(=O)N1CCCC(C(=O)c2ccc(C(F)(F)F)cc2)C1` (configuration not stated) was tested, and the Potency was “inactive”.
For `CCOc1ccc(S(=O)(=O)Nc2nc3cc(OC)ccc3s2)cc1`, the Potency was “inactive”.
With `Cc1ccc(CNC(=O)C2(C(F)(F)F)C/C(=C\Cc3ccccc3)CCCO2)o1` (configuration not stated) the Potency was “inactive”.
In the case of `CC(=O)NC(=O)c1ccccc1O`, the Potency is reported as “inactive”.
In the case of `Cc1ccc(Nc2ccccc2N)cc1`, the Potency is reported as 11.2 µM (active).
For `Cc1ncoc1C(=O)N1CCCC(C(=O)c2ccc3c4c(cccc24)CC3)C1` (configuration not stated), the Potency was “inactive”.
In the case of `Cc1ccc(NC(=O)OCCNC(=O)c2ccncc2)cc1`, the Potency is reported as “inactive”.
For `CCOC(=O)C1CCN(C(=O)C2CCCN(S(=O)(=O)c3ccc(OC)c(Cl)c3)C2)CC1` (configuration not stated), the Potency was “inactive”.
For `O=C(CCNC(=O)c1ccc([N+](=O)[O-])cc1)Nc1ccccc1N1CCOCC1`, the Potency was “inactive”.
In the case of `O=C(COC(=O)c1ccc(N2CCCC2=O)cc1)c1ccc(OC(F)F)cc1`, the Potency is reported as “inactive”.
In the case of `COc1ccc(N2C(=O)C(Cc3ccccc3)NC2=S)cc1` (configuration not stated), the Potency is reported as “inactive”.
`O=C(Nc1cccc(Br)c1)c1ccc2snnc2c1` was tested, and the Potency was “inactive”.
In the case of `C[N+](C)(C)CCNC(=O)c1cc[n+](Cc2ccccc2)c(/C=N/O)c1`, the Potency is reported as “inactive”.
`CCN(CC(=O)N1CCCC1)S(=O)(=O)c1ccc(F)cc1` was tested, and the Potency was “inactive”.
With `O=C(N/N=C/c1cccc2cccnc12)[C@H]1C[C@@H]1c1ccccc1` the Potency was 3.55 µM (active).
In the case of `S=C(NCc1ccc(Cl)cc1)NC1CCCCC1`, the Potency is reported as 3.55 µM (active).
With `COc1ccc(N2CCN(C3CCCCC3NS(=O)(=O)c3ccccc3)CC2)cc1` (configuration not stated) the Potency was “inactive”.
For `CSc1ccccc1NC(=O)CN(C)CC(=O)Nc1ccc(Cl)cc1[N+](=O)[O-]`, the Potency was 11.2 µM (active).
With `CN(C)c1ccnc(Nc2ccc(F)cc2)c1C#N` the Potency was “inactive”.
With `CCc1ccc(NC(=O)CN2C(=O)COc3ccc(S(=O)(=O)N4CCCC4)cc32)cc1` the Potency was “inactive”.
For `O=C(CSc1n[nH]c(=O)n1-c1ccccc1)Nc1ccccc1C(F)(F)F`, the Potency was “inactive”.
In the case of `CCOC(=O)c1c(NC(=O)CSc2nnc(C)c(=O)[nH]2)sc2c1CCC2`, the Potency is reported as “inactive”.
In the case of `Cc1ccc2c(c1)N(CC(=O)N1CCC(O)CC1)C(=O)CO2`, the Potency is reported as “inactive”.
In the case of `COC(=O)c1ccc(NC(=O)CSc2nnc(C3CC3)n2C)cc1`, the Potency is reported as “inactive”.
For `COc1ccc(C(=O)NC(=S)N2CCNC(=O)C2CC(=O)OC(C)C)cc1` (configuration not stated), the Potency was 4.47 µM (active).
For `CC(=O)C1(C)N(O)C(C)(C)C(c2cccs2)=[N+]1[O-]` (configuration not stated), the Potency was 4.47 µM (active).
For `CCCc1nnc(NC(=O)c2cc(OC)cc(OC)c2)s1`, the Potency was 11.2 µM (active).
With `CCN(C(=O)Cc1c(C(=O)O)n(CC)c2ccccc12)c1ccccc1C` the Potency was “inactive”.
For `Cc1ccccc1NC(=O)CSc1ccc2nnc(-c3ccccn3)n2n1`, the Potency was “inactive”.
For `COc1ccc(C(O)(C2CCCCC2)C(CN2CCCC2)c2ccccc2)cc1` (configuration not stated), the Potency was “inactive”.
In the case of `COc1cccc(NC(=O)[C@H](Cc2c[nH]c3ccccc23)NC(=O)[C@@H]2Cc3ccccc3CN2)c1`, the Potency is reported as “inactive”.
In the case of `CCc1ccc(NC(=O)CSc2nc3ccccc3c(=O)n2CCN2CCOCC2)cc1`, the Potency is reported as “inactive”.
For `O=c1nc(N/N=C/c2ccco2)cn[nH]1`, the Potency was “inactive”.
In the case of `CCCCCCCCn1c2c(c(=N)c3c1CCC3)CCCC2`, the Potency is reported as 0.708 µM (active).
For `CNC(=O)[C@]1(C(F)(F)F)C[C@H](CCc2ccccc2)CCCO1`, the Potency was “inactive”.
In the case of `CC1(c2ccc(Cl)cc2)NC(=O)N(CC(=O)c2ccc3c(c2)OCO3)C1=O` (configuration not stated), the Potency is reported as “inactive”.
For `Cc1cc(=O)oc2c(C)c(OCC(=O)NCCc3ccc(S(N)(=O)=O)cc3)ccc12`, the Potency was “inactive”.
In the case of `Oc1ccc(N=Nc2nccs2)c(O)c1`, the Potency is reported as 7.08 µM (active).
For `CCc1ccc(Oc2coc3cc(O)ccc3c2=O)cc1`, the Potency was “inactive”.
`C=CCNC(=S)N/N=C/c1ccc(C)s1` was tested, and the Potency was “inactive”.
In the case of `COc1cc(OC)cc(C(=O)Nc2ccc(S(=O)(=O)Nc3cc(C)on3)cc2)c1`, the Potency is reported as “inactive”.
In the case of `CSc1sc(C(=O)NNC(=O)c2ccc(Cl)cc2)c2c1C=CCC2`, the Potency is reported as “inactive”.
With `CC(=O)CCC(=O)c1ccc2ccccc2c1` the Potency was “inactive”.
With `O=C(CN1CCN(c2ccc(F)cc2)CC1)Nc1cccc(C(F)(F)F)c1` the Potency was “inactive”.
For `Cc1ccnc(SCC(N)=O)n1`, the Potency was “inactive”.
For `O=C(N/N=C/c1ccccn1)C12CC3CC(CC(C3)C1)C2`, the Potency was 2.82 µM (active).
In the case of `CCCCc1nc2cc(C(=O)NCCc3cnn(C)c3)ccc2o1`, the Potency is reported as “inactive”.
With `COc1ccccc1CN(C)C(=O)c1cc2ccccc2o1` the Potency was “inactive”.
`Cc1cc(=O)n2nc(N3CCCC(C(=O)NCc4cccc(Cl)c4)C3)sc2n1` (configuration not stated) was tested, and the Potency was “inactive”.
For `O=C(Nc1cccc2cccnc12)c1cccc(Cl)c1`, the Potency was “inactive”.
For `CNc1nc(-c2ccccc2OC)nc2ccccc12`, the Potency was “inactive”.
In the case of `COc1ccc(NC(=S)NCC2CCN(c3ccc(OC)cc3)C2)cc1` (configuration not stated), the Potency is reported as 3.16 µM (active).
In the case of `COc1cc2c(cc1OC)C(c1cccc([N+](=O)[O-])c1)=NCC2`, the Potency is reported as “inactive”.
With `CC(=O)Nc1ccc(S(=O)(=O)Nc2cc(C)cn(Cc3ccc(C)cc3)c2=O)cc1` the Potency was “inactive”.
In the case of `Cc1ccc(CC2S/C(=C(/C#N)C(=O)N3CCOCC3)N(c3ccccc3)C2=O)cc1` (configuration not stated), the Potency is reported as “inactive”.
`CCCCCCC(O)(CCN1CCCCC1)c1ccccc1` (configuration not stated) was tested, and the Potency was “inactive”.
With `O=C(c1n[nH]c2c1CCC2)N1CCCC(Nc2cccc(F)c2)C1` (configuration not stated) the Potency was “inactive”.

Source: PubChem BioAssay AID2551 (National Center for Advancing Translational Sciences (NCATS), 2010)
Note: nearly all actives have a fitted effect of over 60% in size.
Potency is the fitted concentration of half-maximal effect.
